HT1080 IDH1KD tx: kills HT-1080 cells with IDH1 knockdown; 360,000 compounds, 2% hits; Potency, µM (top dose mostly 46.1 µM), inactives show at the highest dose activity, negative = toxicity, most hits filed as cytotoxic; HT-1080 IDH1 knockdown viability, ATP luminescence, 48 h;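 further: 0% = DMSO wells and -100% = cell-free medium wells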
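Cytotoxicity counter-line: IDH1KD HT-1080, 48 h, CellTiter-Glo. Curves classed by r2, magnitude and activity.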
KB-V1 cytotox: kills drug-selected multidrug resistant KB-V1 cells; KB-V1 MDR cells viability, CellTiter-Glo, 72 h; Potency, µM (titrated, usually from 46.1 µM), hits mostly cytotoxic; 400,000 compounds, 3.4% hits; AID 1347076; further: nearly all actives have a fitted effect of over 60% in size
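KB-V1 cells (P-gp-expressing MDR subline of KB-3-1) in phenol-red-free DMEM with 10% FBS were exposed to library compounds over a concentration series for 72 h at 37 degrees C. Viability read by CellTiter-Glo luminescence; concentration-effect curves fitted after normalization.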
HT1080NT lethal: kills 2HG-producing HT-1080-NT fibrosarcoma cells; Potency, µM (doses to about 46.1 µM), for inactives: at the top dose activity, negative = less viability, most hits filed as cytotoxic; 360,000 compounds, 1.6% hits; HT-1080-NT fibrosarcoma viability, CellTiter-Glo ATP luminescence, 48 h;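 further: NT is the 2HG producing partner of a matched IDH1 knockdown line; 0% = DMSO-treated cells and -100% = media-only wells without cells; nearly all actives have a fitted effect of over 55% in size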
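Fibrosarcoma NT cells, 750 per well in 5% FBS RPMI, were exposed to compound for 48 hours. Viability: CellTiter-Glo luminescence.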
DT40 TDP1 CPT: growth inhibition of DT40 Tdp1-/-;hTDP1 cells with camptothecin (screen for TDP1 inhibitors) | chicken DT40 Tdp1-/-;hTDP1 cells + 20 nM CPT, ATP luminescence, 48 h | Potency, µM (top dose mostly 46.2 µM), for the others: at the top dose activity change, negative = growth inhibition, most hits filed as inhibitors | 420,000 compounds, 12% hits; further: nearly all actives have a fitted effect of over 55% in size
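Cell growth measured by CellTiter-Glo luminescence after a minimum 48 h, 37 C compound exposure with 20 nM CPT in Tdp1-knockout DT40 cells stably expressing hTDP1, seeded 400/well; qHTS titration format.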
TDP1 cell noCPT: qHTS for Inhibitors of human tyrosyl-DNA phosphodiesterase 1 (TDP1): qHTS in cells in absence of CPT | DT40 Tdp1-/- hTDP1 cells, no CPT, ATP luminescence, 48 h | Potency, µM (top dose mostly 46.2 µM), without a hit: at the highest dose activity change, negative = growth inhibition, most hits filed as inhibitors | 420,000 compounds, 15% hits | AID 686978, 2013; further: nearly all actives have a fitted effect of over 55% in size
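Growth kinetics read by CellTiter-Glo luminescence after ≥48 hr at 37 °C. Cells: DT40 Tdp1-/- stably carrying human TDP1, 400 per well, compound exposure in the absence of CPT (DMSO vehicle).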
KB-3-1 tox: kills parental KB-3-1 adenocarcinoma cells | KB-3-1 viability, CellTiter-Glo ATP luminescence, 72 h | Potency, µM (titrated, usually from 46.1 µM), actives largely listed as cytotoxic | 400,000 compounds, 1.4% hits | AID 1347075; further: nearly all actives have a fitted effect of over 60% in size
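Parental KB-3-1 adenocarcinoma cells in phenol-red-free DMEM with 10% FBS were pin-treated with compounds at several concentrations, incubated 72 h at 37 °C, and viability read by CellTiter-Glo luminescence; concentration-effect curves were fitted after normalization.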
Active calls of the source: *; [ ] = another dose, or the depositor's remark. Only some compounds are listed: those with a hit (about 19% of all), similar ones and a draw of the others. The call rests on the fitted dose curve; in most records, active means well fitted curve in the direction sought with a large enough effect; inconclusive means small, poorly fitted or top-dose-only effect, or another doubt; inactive means no such curve, though single readings can be large; an effect the other way counts as inactive or inconclusive. Unless noted, on the % scale 0 is the no-effect control and ±100 the full control effect; potency means the concentration at half of the fitted maximal effect.

CCCc1ccc(C(=O)CN2C(=O)C(=O)N(C3CCCC3)C2=O)cc1 was read as HT1080 IDH1KD tx 0.9%, KB-V1 cytotox inconclusive, HT1080NT lethal 8.0%, DT40 TDP1 CPT -14.2%, TDP1 cell noCPT 1.7% and KB-3-1 tox inactive.
Cn1nc(C(C)(C)C)c([N+](=O)[O-])c1C(=O)N1CCCCCC1 was read as HT1080 IDH1KD tx 0.0%, KB-V1 cytotox inactive, HT1080NT lethal -7.5%, DT40 TDP1 CPT -26.1%, TDP1 cell noCPT inconclusive and KB-3-1 tox inactive.
`CS(=O)(=O)c1ccc(Nc2nc(C(N)COCc3ccccc3)cs2)cc1` (centres undefined) gave HT1080 IDH1KD tx -8.5%, KB-V1 cytotox inactive, HT1080NT lethal -13.8%, DT40 TDP1 CPT 20.6µM*, TDP1 cell noCPT 20.6µM* and KB-3-1 tox inactive.
Screening CCOc1ccccc1Nc1sc(C(=O)c2ccccc2)c(N)c1C(=O)Nc1ccccc1 returned KB-V1 cytotox inactive, DT40 TDP1 CPT 10.3µM*, TDP1 cell noCPT 9.2µM* and KB-3-1 tox inconclusive.
Cc1cc(C)c2nc(/N=C(\N)NC(=O)Nc3ccccc3)nc(C)c2c1 was read as HT1080 IDH1KD tx -16.1%, KB-V1 cytotox inconclusive, HT1080NT lethal -16.2%, DT40 TDP1 CPT 23.1µM*, TDP1 cell noCPT 18.4µM* and KB-3-1 tox inactive.
Screening COc1cc(C(=O)Nc2ccc(-c3cc(C(F)(F)F)nn3-c3ccccc3)cc2)cc(OC)c1OC returned KB-V1 cytotox inactive, DT40 TDP1 CPT 16.4µM*, TDP1 cell noCPT 14.6µM* and KB-3-1 tox inconclusive.
`CCOc1cc(-c2nnc(SCC(=O)Nc3ccc(F)c(F)c3)nc2-c2ccc(OC)c(OCC)c2)ccc1OC` gave KB-V1 cytotox inactive, DT40 TDP1 CPT -18.3%, TDP1 cell noCPT -22.4% and KB-3-1 tox inactive.
For Brc1cccc(-c2cnn3c(-c4ccccc4)cc(-c4ccccc4)nc23)c1 the results were KB-V1 cytotox inactive, DT40 TDP1 CPT -16.9%, TDP1 cell noCPT -8.9% and KB-3-1 tox inactive.
For O=Cc1ccsc1B(O)O the results were KB-V1 cytotox inactive, DT40 TDP1 CPT -3.4%, TDP1 cell noCPT -0.8% and KB-3-1 tox inconclusive.
Screening Cc1ccc(CCNC(=O)c2ccc3c(c2)N(Cc2ccccc2F)C(=O)c2ccccc2S3=O)cc1 (centres undefined) returned KB-V1 cytotox inactive, DT40 TDP1 CPT inconclusive, TDP1 cell noCPT inconclusive and KB-3-1 tox inactive.
Screening COC(=O)c1c(NC(=O)CN2C(=O)NC3(CCCCC3C)C2=O)sc2c1CCC2 (centres undefined) returned HT1080 IDH1KD tx inconclusive, KB-V1 cytotox inactive, HT1080NT lethal -27.4%, DT40 TDP1 CPT inconclusive, TDP1 cell noCPT inconclusive and KB-3-1 tox 10.3µM*.
Cc1ccc2cc(/C=C3\N=C(c4ccccc4)OC3=O)c(N3CCOCC3)nc2c1 was read as HT1080 IDH1KD tx 19.8%, KB-V1 cytotox inactive, HT1080NT lethal 13.5%, DT40 TDP1 CPT inconclusive, TDP1 cell noCPT 18.4µM* and KB-3-1 tox inactive.
CC(C)(C)c1ccc(C2=CC(c3ccccc3F)n3ncnc3N2)cc1 (centres undefined) was read as HT1080 IDH1KD tx -0.4%, KB-V1 cytotox inactive, HT1080NT lethal -1.9%, DT40 TDP1 CPT -22.2%, TDP1 cell noCPT -18.2% and KB-3-1 tox inconclusive.
COc1ccc(NC2=C(Cl)C(=O)N(CCc3ccccc3)C2=O)cc1 was read as HT1080 IDH1KD tx -6.7%, KB-V1 cytotox inactive, HT1080NT lethal -0.5%, DT40 TDP1 CPT inconclusive, TDP1 cell noCPT inconclusive and KB-3-1 tox inactive.
For Cc1nn(-c2ccccc2)c(C)c1/C=N/NC(=O)c1cc(-c2ccc(Br)s2)[nH]n1 the results were HT1080 IDH1KD tx inconclusive, KB-V1 cytotox inconclusive, HT1080NT lethal inconclusive, DT40 TDP1 CPT 2.91µM*, TDP1 cell noCPT 4.61µM* and KB-3-1 tox inconclusive.
`CC(C)CCNC(=O)C1CCC(CNS(=O)(=O)c2cccc3nsnc23)CC1` (centres undefined) gave HT1080 IDH1KD tx 0.0%, KB-V1 cytotox inconclusive, HT1080NT lethal -4.0%, DT40 TDP1 CPT inconclusive, TDP1 cell noCPT inconclusive and KB-3-1 tox inactive.
For Cc1cc(OCC(=O)OCC(=O)NCc2cccs2)ccc1Cl the results were HT1080 IDH1KD tx 4.8%, KB-V1 cytotox inactive, HT1080NT lethal -1.2%, DT40 TDP1 CPT -6.8%, TDP1 cell noCPT -24.7% and KB-3-1 tox inactive.
CCOc1ccc(C(=O)c2cn(CC(=O)Nc3ccc4c(c3)OCO4)c3ccc(OC)cc3c2=O)cc1 was read as KB-V1 cytotox inactive, DT40 TDP1 CPT inconclusive, TDP1 cell noCPT inconclusive and KB-3-1 tox inactive.
Cc1ccc(CSC2=Nc3ccccc3C3=NC(CC(=O)NCc4cccs4)C(=O)N23)c(C)c1 (centres undefined) was read as KB-V1 cytotox inactive, DT40 TDP1 CPT 14.6µM*, TDP1 cell noCPT 20.6µM* and KB-3-1 tox inactive.
Cc1nnc(SCC(=O)N2c3ccccc3Sc3ccccc32)n1N was read as HT1080 IDH1KD tx 1.7%[9.24 µM], KB-V1 cytotox inactive, HT1080NT lethal -11.6%, DT40 TDP1 CPT -2.1%, TDP1 cell noCPT 0.8% and KB-3-1 tox inactive.
Screening CC1=NN(C(N)=S)C(=O)C1N=Nc1cccc(Cl)c1 (centres undefined) returned HT1080 IDH1KD tx -19.4%, KB-V1 cytotox inactive, HT1080NT lethal -14.3%, DT40 TDP1 CPT -22.7%, TDP1 cell noCPT -16.7% and KB-3-1 tox inactive.
`CCOC(=O)c1c(C)oc2nc(C)nc(NCCc3ccc(Cl)cc3)c12` gave KB-V1 cytotox inactive, DT40 TDP1 CPT inconclusive, TDP1 cell noCPT 13µM* and KB-3-1 tox inactive.
COc1ccc(S(=O)(=O)N2CCN(C(=O)c3cccc(S(=O)(=O)N4CCCC4)c3)CC2)cc1 was read as HT1080 IDH1KD tx -7.5%, KB-V1 cytotox inactive, HT1080NT lethal -5.4%, DT40 TDP1 CPT -8.5%, TDP1 cell noCPT inconclusive and KB-3-1 tox inconclusive.

High-throughput results as filed in PubChem BioAssay.
